# “And” between values parts separate entries of the source, which are not always exact repeats. Equal values may be shown once. Records with an inconclusive call do not appear. Where a call stands in place of a potency, no number is given. The source made the active and inactive calls. The call rests on the fitted dose curve; in most records, active means well fitted inhibition curve with a large enough effect; inconclusive means small, poorly fitted or top-dose-only effect; inactive means flat fitted curve, though single readings scatter.
# Assay: Primary qHTS for inhibitors of nuclear receptor binding SET domain protein 2 (NSD2) in an isogenic RCH-ACV NSD2 p.E1099K mutant (9B) (AID 1645876); further: nearly all actives have a fitted effect of over 70% in size
# Conditions: RCH-ACV (leukaemia line) NSD2 E1099K (9B) viability, CellTiter-Glo, 72 h; series mostly up to 44.9 µM
# Potency means the concentration at half of the fitted maximal effect.
Structure (SMILES),Potency,"activity change, negative = viability loss"
O=C(Nc1ccccc1)N1CCN(Cc2ccc3ccccc3n2)CC1,inactive,
COc1ncc2cc(C(=O)Nc3cc(C(=O)NCc4cccc(Cl)c4)ccc3Cl)c(=O)[nH]c2n1,6.51 µM (active),
CC(=O)N1CCN(C(=O)Cc2ccc(Nc3ncc(F)c(Nc4ccc(C(=O)Nc5ccccc5Cl)cc4)n3)cc2)CC1,1.63 µM (active),
CC(C)(C)Nc1nc2cc(Cl)c(Cl)cc2nc1S(C)(=O)=O,1.29 µM (active),
C#CCN(Cc1cc2c(=O)[nH]c(C)nc2cc1Br)c1ccc(C(=O)NCc2cccnc2)cc1,inactive,
COc1cc2ncnc(N3CCC(Oc4cnc5ccccc5n4)C3)c2cc1OC (centres undefined),0.258 µM (active),
CCO[C@@H]1OC(=O)C[C@@H]1NC(=O)[C@@H]1CCCN1C(=O)[C@@H](NC(=O)c1ccc(N)c(Cl)c1)C(C)(C)C,inactive,
COc1cc2nc(N3CCC(N4CCCCC4)CC3)nc(NC3CCCCCC3)c2cc1OC,2.3 µM (active),
COc1cc(N)c(Cl)cc1C(=O)NC[C@@H]1CCN2CCC[C@@H]12,inactive,
Cc1nc2sc(C(=O)NCc3ccncc3)c(N)c2c(C)c1Cl,inactive,
CCOc1cc(CC(=O)NC(CC(C)C)c2ccccc2N2CCCCC2)ccc1C(=O)O (centres undefined),inactive,
C=CC(=O)Nc1cccc(CN2C(=O)N(c3c(Cl)c(OC)cc(OC)c3Cl)Cc3cnc(NCCCCN(CC)CC)nc32)c1,2.05 µM (active),
CN(C)c1nc(NC2CCC(NCCc3ccc(Br)cc3OC(F)(F)F)CC2)nc2ccccc12 (centres undefined),3.65 µM (active),
CCCCCCOc1cc2c(cc1N(C)c1ncc(C(=O)O)cn1)C(C)(C)CCC2(C)C,inactive,
NC1CCC(Nc2cc(-c3cccc(NCc4cccc(F)c4)n3)c(Cl)cn2)CC1 (centres undefined),0.0817 µM (active),
Cc1oc2ccccc2c1CNC(=O)NCc1cccs1,inactive,
CC(C)(C#N)c1ccc(N2C(=O)OCc3cnc4ccc(-c5cnc6ccccc6c5)cc4c32)cc1,0.728 µM (active),
Cc1onc(C(=O)N2CCN(C(c3ccc(Cl)cc3)c3ccc(Cl)cc3)CC2)c1[N+](=O)[O-],0.23 µM (active),
CCOC(=O)c1cc(C#N)c(N2CCC(C(=O)NS(=O)(=O)Cc3ccccc3)CC2)nc1C,inactive,
Cc1ccc(C(=O)Nc2noc3ccccc23)cc1,inactive,

Structure (SMILES),Potency,"activity change, negative = viability loss"
O=C(NCc1ccccn1)Nc1nnc(-c2ccco2)o1,inactive,
CC(C)(C)NCCCNC(=O)c1cccc(Br)c1,inactive,
c1ccc(N2CCN(CCc3nn[nH]n3)CC2)cc1,inactive,
NC(=O)Nc1cc(-c2cccc(F)c2)sc1C(=O)NC1CCCNC1 (centres undefined),0.0728 µM (active),
O=C(O)C1CN(Cc2ccc(-c3nc4cc(Cc5ccccc5F)ccc4s3)c(F)c2)C1,,0.892% [at 9.23 µM] (inactive)
O=C(O)[C@@H]1C[C@H]2C[C@@H](CCc3nn[nH]n3)CC[C@H]2CN1,inactive,
CC(C)C(CO)Nc1nc(Nc2cc(N)cc(Cl)c2)c2ncn(C(C)C)c2n1 (centres undefined),6.49 µM (active),
CC(C)(C)c1ccc(S(=O)(=O)NCc2ccc(C(=O)Nc3cccnc3)cc2)cc1,0.258 µM (active),
COC(=O)CCSCc1ccc(-c2onc(C)c2NC(=O)OC(C)c2ccccc2Cl)cc1 (centres undefined),inactive,
CCCN1CCN(c2ccc(C(=O)NC3(C(=O)NCC#N)CCCCC3)cc2)CC1,inactive,
O=C(O)c1ccccc1NC(=O)N1CCC(c2ccccc2C(F)(F)F)CC1,inactive,
CC1CCN(C(=O)CC#N)CC1N(C)c1ncnc2[nH]ccc12 (centres undefined),inactive,
Cc1cccc(Oc2cnc(=O)[nH]c2)c1,inactive,
O=S(=O)(NCC1CC1)c1ccc(Nc2nccc(N3CCCc4cc(O)ccc43)n2)cc1,1.15 µM (active),
NC(=O)c1cnc(NCCc2ccc(O)c(Cl)c2)nc1NCc1ccccc1,1.29 µM (active),
CNCc1ccc(-c2cc(-c3nc(-c4ccc(S(=O)(=O)C(C)C)cc4)cnc3N)on2)cc1,183 nM (active) and 83.3 nM (active),
Cc1cc(OCc2nnc(SC3CCCC3)n2-c2cccnc2)ccc1-c1ccc(S(C)(=O)=O)cc1,0.817 µM (active),
CCc1cc(CN2CC(C(=O)O)C2)sc1-c1noc(-c2ccc(Oc3ccccc3)cc2)n1,10 µM (active),
O=C(O)c1cccc(S(=O)(=O)N2CCc3ccccc3C2)c1,inactive,

# From PubChem BioAssay (NCATS)
